Unmarked numbers belong to inactive results. Calls of active or inactive are those of the source. The call rests on the fitted dose curve; in most records, active means well fitted curve in the direction sought with a large enough effect in the repeat runs; inconclusive means weak or mixed curves; inactive means flat fitted curve, though single readings scatter.
Experiment: qHTS assay to test for compound auto fluorescence at 590 nm (red) in HepG2 cells (AID 720674)
Settings: HepG2 autofluorescence, red 540/590 nm, 1 h; series mostly up to 91.3 µM; fluorescence, relative to Rose Bengal: at the top concentration
Outline: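 Seeding: 2,000 HepG2 cells/well, MEM/10% FBS, overnight 37 C. Dosing: compound vs DMSO. Incubation: 1 hr, 37 C, 5% CO2. Read: fluorescence 540 ex/590 em, Rose Bengal sodium as red reference.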
On the % scale 0 is the no-effect control and ±100 the full control effect.

Compound	fluorescence, relative to Rose Bengal	outcome
CC(=O)C(C)=O	0.0148%	
O=C1[C@@H]2[C@H]3CC[C@H](C3)[C@@H]2C(=O)N1CCCCN1CCN(c2ncccn2)CC1	0.0713% [at 46 µM]	
CNS(=O)(=O)c1cc(C(=O)N2CCC(CCN3C4CCC3CC(n3c(C)nc5ccccc53)C4)(c3cccc(F)c3)CC2)c(Cl)cc1F (centres undefined)	0.0555%	
COc1ccc(CCN(C)CCCN2CCc3cc(OC)c(OC)cc3CC2=O)cc1OC	-0.617% [at 46 µM]	
CCCCCC	-0.0914%	
CSCC[C@H](NC(=O)[C@H](Cc1c[nH]c2ccccc12)NC(=O)CCNC(=O)OC(C)(C)C)C(=O)N[C@@H](CC(=O)O)C(=O)N[C@@H](Cc1ccccc1)C(N)=O	-0.0686% [at 46 µM]	
COc1ccc(-c2cc(=S)ss2)cc1	-0.0163% [at 46 µM]	
COc1ccc(-n2nc(C(F)F)cc2-c2ccc(S(C)=O)cc2)cc1 (centres undefined)	-0.0991%	
O=C(Oc1ccccc1)c1ccc2ccccc2c1O	0.0157%	
Cc1cc(CCC(=O)OCCOCCOCCOC(=O)CCc2cc(C)c(O)c(C(C)(C)C)c2)cc(C(C)(C)C)c1O	-0.122%	
CCCCCCCC/C=C\CCCCCCCC(=O)OCCO	-0.216% [at 95.7 µM]	
COc1ccc(N)c([N+](=O)[O-])c1	-0.0206%	
COc1ccc2nc(S(=O)Cc3ncc(C)c(OC)c3C)[nH]c2c1 (centres undefined)		inactive
c1ccc(CNc2ncnc3c2ncn3C2CCCCO2)cc1 (centres undefined)	0.0059%	
C[C@@H]1[C@H](O)[C@@H](C)/C=C/C=C\C=C\C=C\C=C\C=C\C=C\[C@H](O[C@@H]2O[C@H](C)[C@@H](O)[C@H](N)[C@@H]2O)C[C@@H]2O[C@](O)(C[C@@H](O)C[C@@H](O)[C@H](O)CC[C@@H](O)C[C@@H](O)CC(=O)O[C@H]1C)C[C@H](O)[C@H]2C(=O)O (stereo in doubt)		inactive
O=C(O)CCC(=O)OC[C@@H](NC(=O)C(Cl)Cl)[C@H](O)c1ccc([N+](=O)[O-])cc1	0.107% [at 46 µM]	

Compound	fluorescence, relative to Rose Bengal	outcome
CC(=O)OCCC(C)CC(C)(C)C (centres undefined)	-0.0733%	
O=C1NC(=O)c2cccc3cccc1c23	0.242%	
CCN(CC)c1ccc(C(=C2C=CC(=[N+](CC)CC)C=C2)c2ccc(S(=O)(=O)O)cc2S(=O)(=O)[O-])cc1	-0.364%	
CCCCC[C@H](O)/C=C/[C@H]1[C@H](O)CC(=O)[C@@H]1C/C=C\CCCC(=O)O	-0.174% [at 46 µM]	
CC[C@@H](CO)NCCN[C@@H](CC)CO	-0.504% [at 18.6 µM]	
O=[N+]([O-])C1(Br)COCOC1	0.292%	
CCCCOC(=O)CCCCC(=O)OCCCC	-0.101%	
N[C@@H](Cc1cc(I)c(O)c(I)c1)C(=O)O	-0.0559% [at 46 µM]	
O=C(O)c1cccc(C[C@@H]2COc3ccc(OCc4nc5cc(F)ccc5s4)cc3[C@@H]2O)c1	0.454%	
CN(C)CC/C=C1\c2ccccc2Sc2ccc(Cl)cc21	-0.0797% [at 46 µM]	
CCOC(=O)C(C)O (centres undefined)	-0.137% [at 95.7 µM]	
Cc1c(C2(c3cc(Br)c(O)c(Br)c3C)OS(=O)(=O)c3ccccc32)cc(Br)c(O)c1Br	-0.142%	
CCC(CO)(CO)CO	0.132% [at 95.7 µM]	
CCOC(=O)c1ccc(NC(=O)CN2CCCCC2)cc1	-0.289% [at 46 µM]	
CCN(Cc1cccc(S(=O)(=O)O)c1)c1ccc(C(=C2C=CC(=[N+](CC)Cc3cccc(S(=O)(=O)O)c3)C=C2)c2ccccc2S(=O)(=O)[O-])cc1	0.317%	

Experiment: qHTS assay to test for compound auto fluorescence at 535 nm (green) in HepG2 cells (AID 720675)
Settings: green autofluorescence 485/535 nm, 1 h; series mostly up to 91.3 µM; fluorescence, % of fluorescein control: at the top concentration

Compound	fluorescence, % of fluorescein control
CC(=O)C(C)=O	0.0123%
O=C1[C@@H]2[C@H]3CC[C@H](C3)[C@@H]2C(=O)N1CCCCN1CCN(c2ncccn2)CC1	0.0204% [at 46 µM]
CNS(=O)(=O)c1cc(C(=O)N2CCC(CCN3C4CCC3CC(n3c(C)nc5ccccc53)C4)(c3cccc(F)c3)CC2)c(Cl)cc1F (centres undefined)	0.0468%
